Rows were chosen to be rich in hits. Some 3.4% of all compounds tested hit in one or more screens of this group.
HGIII-sPLA2 inh = Blocks human group III sPLA2 activity. 370,000 tested, 0.56% active. inhibition, % at 12.2 µM. QFRET BODIPY PC-A2 liposome hydrolysis, fluorescence. Q9NZ20;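 active = inhibition above mean plus 3 SD of compounds lying within the high and low control bounds, cut at about 19% in these data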
PLC-gamma1 inh = blocks human PLC-gamma1 enzyme activity; AID 720700; 370,000 tested, 0.84% active; P19174; purified PLC-gamma1, fluorogenic substrate, fluorescence; inhibition, % at 12.2 µM; in the data active = inhibition above about 9.5%
PLC-beta3 inh = PLC-beta3 (human) inhibition, primary screen | Purified PLC-beta3, fluorogenic substrate, fluorescence | inhibition, % at 12.2 µM | 370,000 tested, 0.18% active | Q01970; in the data active = inhibition above about 11%
proKLK7 act = activates the human kallikrein-7 zymogen | 370,000 tested, 0.9% active | purified proKLK7, EDANS-DABCYL substrate fluorescence; 100% is mature enzyme control, 0% vehicle | activation, % at 7 µM | P49862;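 active = activation above the mean of all tested compounds plus 3 SD, computed per campaign excluding outliers beyond control limits, cut at about 13% in these data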
Target sequence (P49862 whole entry, looked up): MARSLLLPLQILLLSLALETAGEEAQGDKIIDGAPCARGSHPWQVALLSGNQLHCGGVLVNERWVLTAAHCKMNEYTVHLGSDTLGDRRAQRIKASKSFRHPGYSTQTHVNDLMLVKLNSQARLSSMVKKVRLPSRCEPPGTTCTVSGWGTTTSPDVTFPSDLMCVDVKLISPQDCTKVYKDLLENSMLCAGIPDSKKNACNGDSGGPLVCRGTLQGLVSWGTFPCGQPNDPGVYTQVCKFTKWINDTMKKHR
ADAM10 inh = ADAM10 inhibition, QFRET primary screen; 370,000 tested, 0.62% active; inhibition, % at 7 µM; recombinant ADAM10, EDANS/DABCYL FRET peptide cleavage, 3 h; O14672;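 active = inhibition above a per-campaign cutoff equal to the mean of compounds falling between control-based bounds plus 3 SD, cut at about 20% in these data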
ADAM17 inh = inhibitors of human ADAM17; AID 720648; recombinant ADAM17, EDANS/DABCYL FRET peptide cleavage; 370,000 tested, 0.83% active; inhibition, % at 6.95 µM;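 active = inhibition above the mean of compounds lying between control limits plus 3 SD, set per campaign, cut at about 8.5% in these data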
ADAM10 confirm = confirmation of inhibitors of human ADAM10; shares compounds with ADAM10 inh; ADAM10 QFRET peptide cleavage, EDANS fluorescence; inhibition, % at 6.95 µM; 2,100 tested, 1% active; AID 743208;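 active = inhibition above about 20% chosen separately for each screening run, limit read from the data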
ADAM17 counter = inhibits human ADAM17 in ADAM10 exosite counter-screen | 2,100 tested, 0.5% active | inhibition, % at 6.95 µM | ADAM17 QFRET peptide cleavage, EDANS fluorescence | shares compounds with ADAM10 inh;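 active = mean triplicate inhibition above the solvent-only control wells' mean plus 3 SD, cut at about 12% in these data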
Large screens that a line does not name were inactive (follow-up assays come after a bar, where shown).

COc1cc(-c2n[nH]c(=S)n2-c2ccc(C)cc2)cc(OC)c1OC	none
Cc1ccc(S(=O)(=O)N(C)C[C@@H]2OCCCC[C@H](C)Oc3ccc(NC(=O)Nc4ccc(F)cc4)cc3C(=O)N([C@H](C)CO)C[C@H]2C)cc1	ADAM10 inh 23 | ADAM10 confirm inactive | ADAM17 counter inactive
CC(C)C(=O)NC(c1ccccc1)c1cc([N+](=O)[O-])c2cccnc2c1O (configuration not stated)	ADAM10 inh 20.1 | ADAM10 confirm inactive | ADAM17 counter inactive
C[C@@H]1CN([C@H](C)CO)S(=O)(=O)c2ccc(C#Cc3ccccc3)cc2O[C@H]1CN(C)C(=O)Nc1ccc2c(c1)OCO2	ADAM10 inh 20 | ADAM10 confirm inactive | ADAM17 counter inactive
O=C(Cc1ccc(F)cc1)Nc1nccs1	none
C[C@@H]1CN([C@@H](C)CO)C(=O)c2cc(NC(=O)c3ccccc3)ccc2O[C@@H](C)CCCCO[C@@H]1CN(C)S(=O)(=O)c1ccc(F)cc1	none
CC(NS(C)(=O)=O)C(c1cccs1)N1CCN(c2ccc(F)cc2)CC1 (configuration not stated)	none
CC(=O)c1ccc(NC(=S)NC(C)c2ccc(Cl)cc2Cl)cc1 (configuration not stated)	ADAM10 inh 23.9 | ADAM10 confirm inactive | ADAM17 counter inactive
O=C1N[C@@H](Cc2c[nH]c3ccccc23)COC(=O)[C@H](Cc2ccc(F)cc2)C/C=C\C[C@H]1CC(=O)N(CCO)Cc1ccccc1	ADAM10 inh 22 | ADAM10 confirm inactive | ADAM17 counter inactive
N#Cc1cccc(-c2csc(C(O)(c3ccccc3)C(F)(F)F)n2)c1 (configuration not stated)	ADAM10 inh 20 | ADAM10 confirm inactive | ADAM17 counter inactive
Cc1ccc(NS(=O)(=O)c2cc(C(=O)NCCSC3CCCCC3)ccc2C)cc1	ADAM10 inh 21 | ADAM10 confirm inactive | ADAM17 counter inactive
O=C(NC1CCCCN(Cc2cccc(C(F)(F)F)c2)C1=O)c1cccc(F)c1 (configuration not stated)	none
O=C(NCCN1C(=O)C2C3C=CC(C3)C2C1=O)c1cc(F)cc(F)c1 (configuration not stated)	none
C=CCN(CC#CC1=CCCCC1)CC1CC1	none
Cc1cc(C)cc(N=Cc2ccc([N+](=O)[O-])s2)c1	none
Cc1ccc(NC(=O)c2ccc(CSc3nccc(C)n3)cc2)cc1	ADAM10 inh 22 | ADAM10 confirm inactive | ADAM17 counter inactive
O=C(NCCN1CCC(Cc2ccccc2)CC1)C1CCCN(S(=O)(=O)c2ccccc2)C1 (configuration not stated)	none
Cc1cccc(OCc2nc(-c3cccnc3)no2)c1	none
Cc1ccccc1Cn1cc(S(=O)(=O)CC(=O)Nc2nccs2)c2ccccc21	ADAM10 inh 22.9 | ADAM10 confirm inactive | ADAM17 counter inactive
Cc1cccc(NC(=O)NNC(=O)c2ccc3ccccc3c2)c1	none
Cc1ccc(S(=O)(=O)Nc2cccc(C(=O)N3CCN(c4ccccc4O)CC3)c2)cc1F	ADAM10 inh 20.0 | ADAM10 confirm inactive | ADAM17 counter inactive
C[C@@H](O)C(C(=O)N1CCNCC1)n1cc([C@@H](N)CCCCN)nn1 (some centres not stated)	ADAM10 inh 22 | ADAM10 confirm inactive | ADAM17 counter inactive
Cc1ccc(S(=O)(=O)Nc2ccc3c(c2)C(=O)N([C@@H](C)CO)C[C@@H](C)[C@@H](CN(C)S(=O)(=O)c2ccccc2)OCCCC[C@H](C)O3)cc1	ADAM10 inh 23 | ADAM10 confirm inactive | ADAM17 counter inactive
CN1CCCCC(NC(=O)c2ccccn2)C1=O (configuration not stated)	none
C=CCN(C(=O)Cn1c(C(=O)OC)cc2oc(C)cc21)c1ccccc1	ADAM10 inh 82 | ADAM10 confirm inactive | ADAM17 counter inactive
N#C/C(=N\Nc1ccc([N+](=O)[O-])cc1)C(N)=S	ADAM10 inh 20 | ADAM10 confirm inactive | ADAM17 counter inactive
COc1cccc(CNc2nc3cc(-c4cccc(Cl)c4)sc3c(=O)n2C)c1	none
N#Cc1c(NC(=O)CCn2cnc3ccccc3c2=O)oc(-c2ccccc2)c1-c1ccccc1	ADAM10 inh 20 | ADAM10 confirm inactive | ADAM17 counter inactive
COc1cc(/C=N/OCC(=O)Nc2ccc(OC(F)F)cc2)ccc1OCc1ccccc1	ADAM10 inh 23.1 | ADAM10 confirm inactive | ADAM17 counter inactive
O=C(Nc1ccccc1)C1Cc2c(-c3ccccc3Oc3ccccc3)ccnc2O1 (configuration not stated)	none
CCOC(=O)c1ccc(NC(=S)NC(=O)c2cncc(Br)c2)cc1	ADAM10 inh 75 | ADAM10 confirm inactive | ADAM17 counter inactive
O=C(Nc1ccc2c(c1)N(Cc1ccccc1)C(=O)c1ccccc1S2)NC1CC1	ADAM10 inh 21.3 | ADAM10 confirm inactive | ADAM17 counter inactive
Cc1nc2ccc(S(=O)(=O)NCC(=O)NCc3ccc(F)cc3)cc2s1	none
CCOC(=O)CC[C@@]1(C(=O)OCC)C[C@@H](CC(=O)N2CCN(C(=O)c3ccco3)CC2)C(=O)N2CCCC=C21	none
OCCCn1c(CCNc2nc(-c3ccc(F)cc3)cs2)nc2cc(C(F)(F)F)ccc21	ADAM10 inh 21 | ADAM10 confirm inactive | ADAM17 counter inactive
COC(=O)c1cnc(Nc2nc(C(N)COCc3ccccc3)cs2)nc1C(F)(F)F (configuration not stated)	ADAM10 inh 21.6 | ADAM10 confirm inactive | ADAM17 counter inactive
O=C(NCc1ccccc1)C1=C[C@H](c2ccccc2)C[C@H](OCc2ccc(CO)cc2)O1	ADAM10 inh 20 | ADAM10 confirm inactive | ADAM17 counter inactive
Cc1ccc(NS(=O)(=O)c2ccc(NC(=O)C(C)Sc3ccc(Cl)cc3)cc2)c(C)c1 (configuration not stated)	ADAM10 inh 27 | ADAM10 confirm inactive | ADAM17 counter inactive
CCOC(=O)c1ccc(N2C(=O)c3n[nH]c(-c4ccco4)c3C2c2ccc([N+](=O)[O-])cc2)cc1 (configuration not stated)	ADAM10 inh 23 | ADAM10 confirm inactive | ADAM17 counter inactive
O=C(O)COc1cccc2nsnc12	none
COC(=O)[C@]12C[C@H](CC(=O)NCCc3ccccc3OC)C(=O)N(Cc3cccc4ccccc34)C1=C[C@H](C1CCCC1)O[C@@H]2C	ADAM10 inh 25 | ADAM10 confirm inactive | ADAM17 counter inactive
